The entries come from a sample that favours hits as a whole.
Pf apPOL block: Pf-apPOL inhibitors, biochemical, fluorescence; Recombinant Pf-apPOL, molecular beacon fluorescence, 1.5 h; AID 1794808, 2022; Plasmodium falciparum apicoplast DNA polymerase (apPOL); inhibition, % at 10 µM; actives 0.25% (n = 210,000)
mHTT-CaM PPI inh: mutant huntingtin-calmodulin interaction inhibitors – biochemical, AlphaScreen, primary screen; P42858; actives 3.6% (n = 190,000); inhibition, % at 15 µM; AlphaScreen His-mHTT/GST-CaM binding, luminescence;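 further: 0% = both proteins with DMSO and 100% = one protein alone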
Starred values were filed as active, the others as inactive; / = no result shown; ! = a repeat was not active. No stated cut-off is given here; in the data, active means inhibition above about 50%; inactive means the rest.

SMILES	Pf apPOL block	mHTT-CaM PPI inh
O=C1/C(=C/c2ccc(F)cc2F)Sc2ccccc21	-5	11
COc1ccc(Br)cc1C(=O)Nc1cc2cc(Br)ccc2oc1=O	-5	-4
CN1CCN(C(=O)CSc2nc3c(c(C(F)(F)F)c2C#N)CCC3)CC1	/	62*
O=C(Nc1ccccc1C(F)(F)F)N1CCC2(CC1)Nc1ccccc1-n1cccc12	0	36
O=C(NCCCc1ccccc1)c1ccccc1	-3	-4
CCC(=O)N1CCc2c(c(C(=O)NCc3ccc(F)cc3)nn2C)C1	-6	18
O=C(O)c1cccc2c1NC(c1ccc(F)cc1)C1CC=CC21 (configuration not stated)	1	96*!
FC(F)(F)c1cc(-c2ccc3ccccc3c2)n[nH]1	-3	/
COc1cccc(-c2csc3nc(CN4CCCCC4)[nH]c(=O)c23)c1	-5	20
COc1ccc(C(O)CN2CCN(c3ccccc3Cl)CC2)cc1 (configuration not stated)	0	5
COc1cc(NC(=O)C2CCN(c3nccc4sc(C)cc34)CC2)cc(OC)c1OC	-4	52*
COc1ccc(-c2n[nH]c(C)c2Oc2ccc(F)cc2)c(O)c1	-8	34
COc1cc(NCc2cc(I)c(O)c(OC)c2)cc(OC)c1	-3	89*
CCc1ccc(C(=O)Nc2cc(-c3ccn[nH]3)sc2C)cc1	-5	0
COc1ccc(-c2ccc(/C=C3\Sc4ccccc4C3=O)o2)c([N+](=O)[O-])c1	-4	51*
CCCn1c(C(=O)N2CCN(C(C)=O)CC2)cc2sc(Br)cc21	-2	54*
NC1CCCc2c1[nH]c1ccc([N+](=O)[O-])cc21 (configuration not stated)	3	12
Cn1c(=O)[nH]c(=O)c2c1nc(SCC(O)CO)n2CC(N)=O (configuration not stated)	65*	-3
Cc1ccc(CNC(=O)c2ccc3c(c2)Sc2ncccc2C(=O)N3C)cc1	-5	-5
CCCCN1C(=O)CN(C2CCCCC2)C(=O)C1c1ccc(OC(C)C)c(OC)c1 (configuration not stated)	-6	45
OC(COCCC12CC3CC(CC(C3)C1)C2)CN1CCN(c2ccccc2F)CC1 (configuration not stated)	5	53*
COc1ccccc1NC(=O)c1cnn(-c2ccccc2)c1NC(=O)c1cccc(F)c1	8	59*!
COCC(=O)N1CCc2cn(CC(C)C)c3cccc(c23)C1	-7	76*
O=C(O)c1cccc2c1NC(c1ccc(Cl)cc1Cl)C1CC=CC21 (configuration not stated)	6	56*
CCN1C(=Cc2c3ccccc3cc[n+]2CC)C=Cc2ccccc21	0	63*
SMILES	Pf apPOL block	mHTT-CaM PPI inh
CC1CC(C)CN(S(=O)(=O)N2CCC(C(=O)NCc3ccco3)CC2)C1 (configuration not stated)	-13	2
CCN1c2ccccc2-n2cccc2C12CCN(C(=O)Nc1ccccc1C)CC2	-2	4
Clc1cccc(-c2cc3ccccn3c2)c1	5	63*
O=C(CSC1CC(=O)N(c2ccccc2F)C1=O)Nc1ccc(Cl)cc1 (configuration not stated)	-3	-1
N#Cc1c(C#N)c(N)n(N)c1N	/	100*
COc1c2c(cc3c1C(c1c(O)c4ccccc4oc1=O)N(C)CC3)OCO2 (configuration not stated)	-15	/
CN1C(=O)C2(CCN(C(=O)Cc3ccc(Cl)cc3)C2)c2ccccc21 (configuration not stated)	3	16
COc1cccc(OCc2noc(-c3cccc(Cl)c3)n2)c1	-1	-43
O=C1/C(=C/c2c(Cl)ccc([N+](=O)[O-])c2Cl)Sc2ccccc21	2	67*
CCc1nn2cc(-c3ccc(Cl)cc3)nc2s1	-8	-9
O=C(NCc1ccccn1)C1CCC(c2ccc(Cl)cc2)CC1 (configuration not stated)	-89	/
CCn1c(NC(=O)c2ccccc2)nc2ccccc21	0	53*
O=C(Nc1ccc(F)cc1)N1CCN(Cc2nc3cccnc3n2-c2ccc(F)cc2)CC1	-3	8
CC1(C(=O)NC2CCCC2)Cn2c(cc3sccc32)C(=O)N1Cc1cccs1 (configuration not stated)	-2	-6
N#CC1=C(N)SC(N)=C(C#N)C1c1cccc(Cl)c1	4	74*
Nc1ccc2nc(C(F)(F)F)[nH]c2c1	/	-1
COc1ccc(Nc2nccc(C3CCCN(C(=O)c4ccc(C#N)cc4)C3)n2)cc1 (configuration not stated)	-5	12
COc1ccc(N2COc3ccc4c(c3C2)OC(=Cc2cc(OC)c(OC)c(OC)c2)C4=O)cc1	-5	32
Cc1ccccc1N=C1Nc2ccccc2N[C@]12C[C@H]1CCCC(=O)N3CC[C@@H](C2)[C@@H]13	-1	15
CN1CCN(CCC2CCCCN2C(=O)C2CCCC2)CC1 (configuration not stated)	-5	-1
Fc1ccc([C@@H]2Nc3c(F)cccc3[C@@H]3C=CC[C@@H]32)cc1	/	-11
COc1ccc(-n2c(C)c3c(C)nnc(C)c3c2C)cc1OC	3	5
COc1ccc(N2C(=O)C3CCCN3C2c2ccccc2OC)cc1 (configuration not stated)	22	-7
CCc1nn(-c2ccc(Cl)c(Cl)c2)c(CC)c1C(=O)N1CCN(CC)CC1	-10	66*
COC(=O)C1C2C=CC3(CN(c4ccccc4Cl)C(=O)C13)O2 (configuration not stated)	2	-17
SMILES	Pf apPOL block	mHTT-CaM PPI inh
C=CCNC(=O)c1c[nH]c2ccc(S(=O)(=O)N(C)c3ccc(Cl)cc3F)cc2c1=O	-5	7
N#CC1=C(N)OC2=C(C(=O)c3ccccc3C2=O)C1c1cccs1 (configuration not stated)	0	6
Cc1ccc(N=Cc2cc(Cl)cc([N+](=O)[O-])c2O)c(O)c1	-4	56*
COc1ccc([N+](=O)[O-])cc1NC(=O)C(C)Oc1ccccc1 (configuration not stated)	-7	1
CCOc1ccc(CC(=O)Nc2cccc(-c3ccc(N4CCN(C)CC4)nn3)c2)cc1	-1	12
COc1cccc(OC)c1C(=O)N1CC(C)C(c2nc(-c3ccncc3)no2)C1 (configuration not stated)	-4	-1
O=C(NCC1CCN(Cc2ccco2)CC1)C(=O)Nc1ccc2c(c1)OCCO2	-12	-4
COC(=O)[C@H](CC(C)C)N(CCc1cn(Cc2ccccc2)nn1)S(=O)(=O)c1ccc(F)cc1Br	-4	16
CNS(=O)(=O)CCc1ccc2[nH]cc(C3CCN(C)CC3)c2c1	3	/
COc1cc(OC)c(OC)cc1CN1CCN(c2ccc(Cl)cc2)CC1	1	23
CC(C)n1c(=O)c(N2CCN(C(=O)c3cc(-c4ccccc4)n[nH]3)CC2)nc2ccncc21	4	50*
CCCCC(=O)NC(c1ccccc1)c1ccc2cccnc2c1O (configuration not stated)	-2	100*
COc1ccccc1-c1nnc(NC(=O)c2ccc3c(c2)CCCC3)o1	-6	-2
O=C(O)C1Nc2ccc([N+](=O)[O-])cc2C2C=CCC12 (configuration not stated)	3	-1
C=CCN1C[C@@H](COCc2ccccc2)Oc2cccc(F)c2S1(=O)=O	1	-49
Cc1cccc(COC[C@H](Cc2ccccc2)N2CCN(C(=O)c3cc(Cl)cc(Cl)c3)CCC2=O)c1	-2	0

Screening data from PubChem.
